Experimental findings from the supplement of paper PMC4022240 are described below.

Holding throughout (assay): peptide microarray binding signal (635 nm), min-max normalized on array (fraction of array maximum); higher = stronger binding
In assay [1] the target is T1, HaloTag-ATRX ADD domain (163-292).
T1 chain: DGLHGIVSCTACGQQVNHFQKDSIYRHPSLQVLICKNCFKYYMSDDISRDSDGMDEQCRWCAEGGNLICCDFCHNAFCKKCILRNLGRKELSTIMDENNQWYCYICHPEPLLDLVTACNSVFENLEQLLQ
In a few lines:
(§1)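 Triplicate spots of histone 13-mer peptide–cellulose conjugates with a Cy3 tracer were printed on nitrocellulose and probed for 1 h at 4°C with biotin-labelled HaloTag reader fusions (10 nM to 1 μM) plus streptavidin-Alexa Fluor 647 or rabbit histone antibodies (1:10,000 to 1:2,000) plus anti-rabbit Alexa 647. An Axon GenePix 4000B read the 635 nm channel. Binding signal is the spot-triplicate mean intensity after min-max scaling within each library.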

The target in assay [2] is HaloTag-ING2 PHD (mouse Ing2 200-280). In a few lines: as §1
The target of assay [3] is anti-H3K4me3 antibody ab8580. In a few lines:
as §1

For assay [4], the target named is anti-H3K9me3 antibody ab8898. The method, boiled down: as §1
Where [5] appears, read: peptide region: H3 30-42, peptide modifications: H3K36ac H3K37me2, binder concentration: 1:2,000 dilution.
[6] abbreviates: peptide region: H3 30-42, peptide modifications: H3K36ac H3K37me2, binder concentration: 1:10,000 dilution.
The mark [7] stands for this setting: peptide region: H3 20-32, peptide modifications: H3R26me2s, binder concentration: 1:2,000 dilution.
Where [8] appears, read: peptide region: H3 20-32, peptide modifications: H3R26me2s, binder concentration: 1:10,000 dilution.
Where [9] appears, read: peptide region: H3 20-32, peptide modifications: H3T22ph H3K23me3, binder concentration: 1:2,000 dilution.
The mark [10] stands for this setting: peptide region: H3 20-32, peptide modifications: H3T22ph H3K23me3, binder concentration: 1:10,000 dilution.
Where [11] appears, read: peptide region: H3 20-32, peptide modifications: H3T22ph H3K23ac, binder concentration: 1:2,000 dilution.
[12] abbreviates: peptide region: H3 20-32, peptide modifications: H3T22ph H3K23ac, binder concentration: 1:10,000 dilution.
[13] abbreviates: peptide region: H3 30-42, peptide modifications: H3K36me1 H3K37ac, binder concentration: 1:2,000 dilution.
Where [14] appears, read: peptide region: H3 30-42, peptide modifications: H3K36me1 H3K37ac, binder concentration: 1:10,000 dilution.

± gives the standard deviation.

Take PATGGVKKPHRYR [H3 30-42 P A T G G V Kac Kme2 P H R Y R]: the “peptide microarray binding signal” value in assay [1] (peptide region: H3 30-42, peptide modifications: H3K36ac H3K37me2, binder concentration: 50 nM) was 0.0026 ± 5.2e-05; in assay [1] (peptide region: H3 30-42, peptide modifications: H3K36ac H3K37me2, binder concentration: 500 nM), 0.00462 ± 0.00028; in assay [2] (peptide region: H3 30-42, peptide modifications: H3K36ac H3K37me2, binder concentration: 10 nM) it was 0.00269 ± 6.6e-05; in assay [2] (peptide region: H3 30-42, peptide modifications: H3K36ac H3K37me2, binder concentration: 100 nM) it was 0.00354 ± 8.3e-05; in assay [3] (setting [5]) it was 0.00125 ± 9e-05; in assay [3] (setting [6]) it was 0.00097 ± 2e-05. Further, the “peptide microarray binding signal” value in assay [4] (setting [5]) worked out at 0.00166 ± 9.8e-05; in assay [4] (setting [6]), 0.00127 ± 0.0001.

With LATKAARKSAPAT [H3 20-32 L A T K A A Rme2s K S A P A T], the “peptide microarray binding signal” value in assay [1] (peptide region: H3 20-32, peptide modifications: H3R26me2s, binder concentration: 50 nM) amounted to 0.00668 ± 0.00025; in assay [1] (peptide region: H3 20-32, peptide modifications: H3R26me2s, binder concentration: 500 nM), 0.01295 ± 0.0001; in assay [2] (peptide region: H3 20-32, peptide modifications: H3R26me2s, binder concentration: 10 nM), 0.0106 ± 0.00025; in assay [2] (peptide region: H3 20-32, peptide modifications: H3R26me2s, binder concentration: 100 nM) it was 0.0116 ± 0.00039; in assay [3] (setting [7]), 0.00451 ± 0.00012; in assay [3] (setting [8]) it was 0.00479 ± 0.00014. In addition, the “peptide microarray binding signal” value amounted to 0.0047 ± 0.00025 in assay [4] (setting [7]) and 0.00329 ± 9.9e-05 in assay [4] (setting [8]).

On to LATKAARKSAPAT [H3 20-32 L A Tph Kme3 A A R K S A P A T], for which the “peptide microarray binding signal” value in assay [1] (peptide region: H3 20-32, peptide modifications: H3T22ph H3K23me3, binder concentration: 50 nM) was 0.00577 ± 0.00039; in assay [1] (peptide region: H3 20-32, peptide modifications: H3T22ph H3K23me3, binder concentration: 500 nM), 0.0105 ± 0.00049; in assay [2] (peptide region: H3 20-32, peptide modifications: H3T22ph H3K23me3, binder concentration: 10 nM) it was 0.0219 ± 0.0024; in assay [2] (peptide region: H3 20-32, peptide modifications: H3T22ph H3K23me3, binder concentration: 100 nM) it was 0.026 ± 0.0027; in assay [3] (setting [9]), 0.0775 ± 0.0084; in assay [3] (setting [10]) it was 0.0633 ± 0.0092. In addition, the “peptide microarray binding signal” value is 0.0523 ± 0.0034 in assay [4] (setting [9]) and 0.0244 ± 0.0027 in assay [4] (setting [10]).

Regarding LATKAARKSAPAT [H3 20-32 L A Tph Kac A A R K S A P A T], the “peptide microarray binding signal” value in assay [1] (peptide region: H3 20-32, peptide modifications: H3T22ph H3K23ac, binder concentration: 50 nM) was 0.00602 ± 0.00043; in assay [1] (peptide region: H3 20-32, peptide modifications: H3T22ph H3K23ac, binder concentration: 500 nM), 0.0111 ± 0.0014; in assay [2] (peptide region: H3 20-32, peptide modifications: H3T22ph H3K23ac, binder concentration: 10 nM), 0.0199 ± 0.0011; in assay [2] (peptide region: H3 20-32, peptide modifications: H3T22ph H3K23ac, binder concentration: 100 nM), 0.0259 ± 0.00072; in assay [3] (setting [11]), 0.00476 ± 0.00081; in assay [3] (setting [12]), 0.00616 ± 0.00082. Further, the “peptide microarray binding signal” value was 0.00257 ± 0.00028 in assay [4] (setting [11]) and 0.00202 in assay [4] (setting [12]).

Consider PATGGVKKPHRYR [H3 30-42 P A T G G V Kme Kac P H R Y R], for which the “peptide microarray binding signal” value in assay [1] (peptide region: H3 30-42, peptide modifications: H3K36me1 H3K37ac, binder concentration: 50 nM) was determined as 0.00263 ± 0.00011; in assay [1] (peptide region: H3 30-42, peptide modifications: H3K36me1 H3K37ac, binder concentration: 500 nM), 0.0039 ± 5.6e-05; in assay [2] (peptide region: H3 30-42, peptide modifications: H3K36me1 H3K37ac, binder concentration: 10 nM), 0.00298 ± 3.3e-05; in assay [2] (peptide region: H3 30-42, peptide modifications: H3K36me1 H3K37ac, binder concentration: 100 nM), 0.00354 ± 8.3e-05; in assay [3] (setting [13]), 0.00145 ± 6.2e-05; in assay [3] (setting [14]), 0.00137 ± 5.4e-05. The “peptide microarray binding signal” value in assay [4] (setting [13]) came to 0.00163 ± 7.6e-05; in assay [4] (setting [14]), 0.00127 ± 2.5e-05.
